Compound activity deposited in PubChem BioAssay by National Center for Advancing Translational Sciences (NCATS).
ALDH1A1 inh: qHTS Assay for Inhibitors of Aldehyde Dehydrogenase 1 (ALDH1A1). Aldehyde dehydrogenase 1A1 (Homo sapiens), P00352. Purified ALDH1A1, NADH fluorescence, propionaldehyde substrate. Potency, µM (top dose mostly 75.3 µM), for inactives: at the top dose activity, negative = inhibition, most hits filed as inhibitors. actives 7.3% (n = 220,000). AID 1030, 2008;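 note: potency is the fitted concentration of half-maximal effect; plate controls were no enzyme wells and a reference inhibitor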
HPGD block: qHTS Assay for Inhibitors of HPGD (15-Hydroxyprostaglandin Dehydrogenase); 15-hydroxyprostaglandin dehydrogenase [NAD(+)] (Homo sapiens), P15428; purified HPGD, NADH fluorescence kinetic, PGE2 substrate; Potency, µM, for inactives: at the highest dose activity change, negative = inhibition, actives largely listed as inhibitors; actives 4.3% (n = 150,000); AID 894, 2007; note: potency is the fitted concentration of half-maximal effect
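NADH formation kinetics: reaction with 30 uM PGE2 and 1 mM NAD+ (final), 20 nM enzyme, Tris-HCl pH 8 with Tween 20, after 15 min compound preincubation at room temperature. Fluorescence change, last versus first of five reads.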
PNC assembly inh: High Content Assay for Compounds that inhibit the Assembly of the Perinucleolar Compartment | PC3M PTB-GFP, PNC prevalence imaging, 16 h; stronger effect = lower value | activity change (PNC), negative = inhibition, % at 10 µM | actives 3.1% (n = 140,000);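 active = readout at or below -70, meaning at least 70% loss of cells showing the perinucleolar compartment, a nuclear body marking cancer cells; inconclusive = readout between -30 and a set limit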;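 note: plate controls were DMSO wells for no effect and camptothecin positive control wells for full effect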
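Read-out is percentage of cells bearing a perinucleolar compartment, from automated 20x imaging of fixed, Hoechst-stained PC3M PTB-GFP cells. Cells were seeded 4 h, then exposed 16 h to compound (23 nl of library stock) in duplicate plates.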
KDM4E inh: qHTS Assay for Inhibitors of Human Jumonji Domain Containing 2E (JMJD2E). JMJD2E catalytic domain, FDH-coupled NADH fluorescence (FDH is formaldehyde dehydrogenase). Potency, µM (highest dose often 57.1 µM), for inactives: top-dose activity change, negative = inhibition, most hits filed as inhibitors. actives 1.6% (n = 230,000). AID 2147, 2009;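 note: potency is the fitted concentration of half-maximal effect; 0% = wells with enzyme and -100% = buffer wells without enzyme; nearly all actives have a fitted effect of over 50% in size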
Target sequence (B2RXH2 1-337 limits assumed): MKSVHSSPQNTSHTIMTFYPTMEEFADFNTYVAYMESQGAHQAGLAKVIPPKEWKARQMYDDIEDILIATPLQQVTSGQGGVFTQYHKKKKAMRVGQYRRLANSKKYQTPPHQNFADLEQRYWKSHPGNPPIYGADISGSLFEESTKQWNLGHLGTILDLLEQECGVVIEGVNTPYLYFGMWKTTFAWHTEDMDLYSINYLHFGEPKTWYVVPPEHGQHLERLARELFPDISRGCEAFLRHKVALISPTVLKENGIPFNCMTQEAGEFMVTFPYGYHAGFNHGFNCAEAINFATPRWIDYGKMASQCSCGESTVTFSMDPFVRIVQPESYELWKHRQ
* hit, by the source's call; ? = inconclusive; . = no result shown; [ ] = remark or other dose. The list is not random: actives were taken first. Their share in the collection is about 11%. Unless noted, calls come from the whole dose curve; as a rule, active = well fitted inhibition curve with a large enough effect (not every such curve was filed as active); inconclusive = small, poorly fitted or top-dose-only effect, or another doubt; inactive = no such curve, though single readings can be large or run the other way. Unless noted, % is set by controls: 0 for no effect and ±100 for the full control effect.

SMILES	ALDH1A1 inh	HPGD block	PNC assembly inh	KDM4E inh
Cc1nn(C(C)C(=O)NNC(=S)Nc2ccc(Cl)cc2)c(C)c1[N+](=O)[O-] (configuration not stated)	?	-14.2%	-9.7	12.2%
N#C/C(=C\c1ccc(N2CCCCC2)o1)C(=O)Nc1cccc(Br)c1	?	-18.5%	-108.4*	-2.2%
Cc1ccc(-n2nnnc2SCC(=O)c2cc(C)n(-c3cc(C)on3)c2C)c(C)c1	2.24µM*	-18.5%	?	?
NC(=S)NNc1cccc2cccnc12	3.55µM*	.	.	-8.0%
CC1(C)CC(=O)C(C=Nc2cccc(/N=C/C3=C(O)CC(C)(C)CC3=O)n2)=C(O)C1	3.55µM*	-19.5%	23.8	1.4%
CSc1ccccc1C(=O)N1CCCCC1	15.2%	.	.	-1.1%
Cn1c(=O)c2c(ncn2CCCc2ccccc2)n(C)c1=O	-7.5%	3.0%	-88.7*	7.6%
Cc1ccc(NC(=S)NCC(C)C)cc1	13.0%	-15.7%	-23.6	2.6%
Cc1cccc(N2C(=O)C(O)=C(C(=O)c3cccs3)C2c2ccccc2)n1 (configuration not stated)	.	.	.	2.3%
CCC(=O)c1ccc(SC(=O)N(C)C)cc1O	?	.	.	1.9%
Cc1ccccc1NC(=S)NCCc1ccccc1	?	25.1µM*	?	-1.1%
CCOC(=O)c1ccc(N/C=C2/CCCC(C)C2=O)cc1 (configuration not stated)	?	-9.5%	-10.3	-10.1%
COCc1cc(C)nc(OCC(=O)N/N=C/c2ccc(-c3cc([N+](=O)[O-])ccc3Cl)o2)c1C#N	3.9%	.	.	3.6%
CC1(C)O[C@H]2OC([C@H](O)CON3C(=O)c4ccccc4C3=O)[C@H](O)[C@H]2O1 (some centres not stated)	4.0%	15.8µM*	40.3	-0.5%
O=C(CSc1ccc(F)cc1)N1CCN(S(=O)(=O)c2ccccc2)CC1	2.82µM*	.	.	-5.1%
C=CC1=C2C=C(C3CC3)N(Cc3ccccc3)C=C2C(=O)C(C)(OC(=O)c2ccco2)C1=O (configuration not stated)	5.2%[13.5 µM]	-0.7%	.	-7.3%[11.4 µM]
Cc1onc(-c2ccccc2)c1C(=O)N1CCN(S(=O)(=O)c2ccc3c(c2)OCCO3)CC1	3.16µM*	-8.1%	?	0.3%
CCCCC(c1nnnn1CC1CCCO1)N1CCN(Cc2ccccc2)CC1 (configuration not stated)	?	-11.1%	-100.0*	8.5%
CCCCCc1nnc(NC(=O)C2CCCO2)s1 (configuration not stated)	?	-6.9%	40.5	-0.7%
C#CCN1C(=O)C(O)(CC(=O)c2ccc3c(c2)OCCO3)c2ccccc21 (configuration not stated)	1µM*	-23.3%	21.1	-6.4%
O=C(CN1CCN(c2ccccc2)CC1)Nc1cccc(C(F)(F)F)c1	1.0%	-13.8%	32.1	-1.9%
CC(C)N(C1=CC(=O)OC12CCCCC2)C(C)C	.	.	.	-1.5%
Cc1ccc(N2C(=O)CC(Sc3cccs3)C2=O)cc1 (configuration not stated)	2.24µM*	.	.	-1.3%
Cc1cccc2cc(CN(Cc3cccnc3)C(=O)c3cccs3)c3nnnn3c12	8.6%	.	.	3.3%
CC1=NN(c2cccc([N+](=O)[O-])c2)C(=O)C1	?	.	.	-11.3%
SMILES	ALDH1A1 inh	HPGD block	PNC assembly inh	KDM4E inh
CCc1ccc(NC(=O)CSc2nnc(Cc3cccn3C)n2-c2ccc(F)cc2)cc1	?	-6.6%	-89.9*	-12.3%
CCOC(=O)c1[nH]c(COC(=O)C2CC(=O)N(Cc3ccccc3)C2)c(C(=O)OCC)c1C (configuration not stated)	39.8µM*	28.2µM*	41.3	0.9%
CCCCC(=NCCc1c(C)[nH]c2ccc(OC)cc12)C1=C(O)CC(c2ccccc2)CC1=O (configuration not stated)	-12.7%	.	.	25.1µM*
CC1=C(C(=O)c2ccccc2)C(c2ccc(OC(F)F)cc2)NC(=S)N1 (configuration not stated)	1.12µM*	.	.	-14.8%
Cc1nc(N2CCN(C(=O)c3ccco3)CC2)c2oc3ccccc3c2n1	28.2µM*	-19.1%	-17.2	-2.8%
COc1ccc(CCNC(=O)Cn2c(=O)n(-c3ccc(F)cc3F)c(=O)c3sccc32)cc1OC	?	.	.	4.0%
COc1ccc(N2CCN(C(=O)CN(c3ccccc3)S(=O)(=O)c3ccc(OC)cc3)CC2)cc1	-10.8%	-17.1%	17.9	1.9%
CSc1nc(N)nc(SCCS(=O)(=O)c2ccc(Cl)cc2)c1C#N	2.51µM*	-28.6%	222.6	-10.8%
CC(=O)O[C@@]1(C(C)=O)CCC2C3CC(C)C4=CC(=O)CC[C@@]4(C)C3CC[C@]21C (some centres not stated)	3.6%	3.9%	.	4.9%
COc1cccc(NC(=S)NCc2cccs2)c1	-9.4%	17.8µM*	-7.3	1.4%
N#Cc1c2n(c3c(=S)nc[nH]c13)CCCCC2	18.9µM*	-26.6%	-6.7	-21.6%
